Screens deposited in PubChem by several laboratories.
Sampled rows, rich in hits. Any-hit rate of the full collection: about 3.8%.
NALP1 inh – NALP1 inhibition; S. cerevisiae NALP1/ASC/caspase-1 growth, X-gal OD620, 72 h; AID 2071; inhibition, % at 10 µM; hit rate 0.61% among 280,000; in the data active = inhibition mostly above about 24%, no sharp cut-off; inactive = mostly below about 32%
HSF1 activator – increases HSF-1 driven luciferase reporter signal; NIH3T3-HGL HSF-1 luciferase reporter, MG132, 8 h; 100% = twice DMSO control signal; activation, % at 9 µM; hit rate 1.7% among 300,000; AID 504408;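 active = mean replicate activation of at least 50% with a set share of replicates each reaching 50%; inconclusive = only one of those two conditions met; inactive = mean below 50% and too few replicates reaching it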
HSF1 inhib – HSF1 inhibition; NIH3T3-HGL HSE-luciferase, MG132-induced, luminescence 8 h; stronger effect = lower value; activity change, negative = inhibition, % at 7.5 µM (by protocol); hit rate 0.77% among 300,000;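 active = more than half of replicate wells show activity change below -50%, luminescence cut by over half; inconclusive = some wells, but at most half, below -50%; inactive = no replicate well below -50%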;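 note: luciferase reports HSF-1 transcriptional activity via heat shock element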
Hsp70 act – switches on Hsp70 transcription | HeLa Hsp70 promoter luciferase reporter, luminescence; scaled: vehicle 0, proteasome-inhibitor control 100% | activation, % at 10 µM | hit rate 0.04% among 200,000 | AID 1203;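 active = activation above the mean across all tested compounds plus 3 SD, cutoff set per campaign, cut at about 5.5% in these data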
p-CIP stab down – compounds decreasing mouse p/CIP protein stability; hit rate 0.01% among 290,000; F442A p/CIP-EGFP cells, EGFP fluorescence, 16 h; decrease of EGFP signal, % at 10 µM; Q05BA5; AID 1984;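 active = EGFP signal decrease of at least 30% at 10 µM or well 3 SD below plate mean, unless failing retest; inactive = the rest, including hits failing retest or dose response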
Target sequence (Q05BA5 1-1403): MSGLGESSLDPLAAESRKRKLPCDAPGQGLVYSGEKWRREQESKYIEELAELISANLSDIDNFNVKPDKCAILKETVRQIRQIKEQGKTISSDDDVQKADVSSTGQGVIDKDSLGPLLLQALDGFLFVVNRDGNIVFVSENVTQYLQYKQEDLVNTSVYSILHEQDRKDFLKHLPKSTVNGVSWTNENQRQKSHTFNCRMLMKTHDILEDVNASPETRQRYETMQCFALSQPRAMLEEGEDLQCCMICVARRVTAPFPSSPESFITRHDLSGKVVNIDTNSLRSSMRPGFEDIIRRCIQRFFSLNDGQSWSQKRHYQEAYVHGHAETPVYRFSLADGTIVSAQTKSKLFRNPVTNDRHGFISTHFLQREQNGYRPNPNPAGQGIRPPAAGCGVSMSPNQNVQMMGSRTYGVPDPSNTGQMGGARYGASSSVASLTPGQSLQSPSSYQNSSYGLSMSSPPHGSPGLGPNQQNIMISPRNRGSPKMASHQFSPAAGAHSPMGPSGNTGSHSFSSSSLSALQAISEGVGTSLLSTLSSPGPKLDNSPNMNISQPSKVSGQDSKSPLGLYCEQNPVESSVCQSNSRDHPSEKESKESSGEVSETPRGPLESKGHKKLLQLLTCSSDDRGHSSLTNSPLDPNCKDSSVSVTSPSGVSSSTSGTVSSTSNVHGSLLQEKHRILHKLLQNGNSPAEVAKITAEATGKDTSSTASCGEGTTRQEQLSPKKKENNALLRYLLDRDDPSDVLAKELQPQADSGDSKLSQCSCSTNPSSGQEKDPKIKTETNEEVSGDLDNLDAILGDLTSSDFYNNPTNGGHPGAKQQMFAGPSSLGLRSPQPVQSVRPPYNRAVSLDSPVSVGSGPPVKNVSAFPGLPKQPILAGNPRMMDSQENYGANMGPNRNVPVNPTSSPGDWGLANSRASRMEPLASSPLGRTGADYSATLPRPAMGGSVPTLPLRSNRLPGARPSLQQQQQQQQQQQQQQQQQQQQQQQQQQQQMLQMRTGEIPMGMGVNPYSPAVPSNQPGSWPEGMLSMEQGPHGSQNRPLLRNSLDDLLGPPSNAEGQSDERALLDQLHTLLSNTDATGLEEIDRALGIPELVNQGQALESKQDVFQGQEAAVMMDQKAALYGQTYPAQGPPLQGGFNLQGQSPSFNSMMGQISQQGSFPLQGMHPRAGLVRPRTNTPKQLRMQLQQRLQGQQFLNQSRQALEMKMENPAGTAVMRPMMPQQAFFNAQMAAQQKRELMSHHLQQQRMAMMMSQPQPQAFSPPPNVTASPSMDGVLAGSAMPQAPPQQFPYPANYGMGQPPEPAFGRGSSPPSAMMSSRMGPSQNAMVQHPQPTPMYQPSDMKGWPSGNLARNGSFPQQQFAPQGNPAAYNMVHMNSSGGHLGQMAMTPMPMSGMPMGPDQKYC
HSP90 inh – HSP90 refolding inhibition in rabbit reticulocyte lysate | luciferase refolding luminescence, 3 h | hit rate 0.91% among 290,000 | inhibition, % at 5.6 µM;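 active = inhibition above the screen-wide mean plus 3 SD, computed separately per campaign, cut at about 16% in these data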;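 note: inhibitors lower the luminescence because luciferase stays unfolded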
HSP90 inh confirm – confirmation of HSP90 inhibitors; shares compounds with HSP90 inh; rabbit reticulocyte lysate, luciferase refolding luminescence, 3 h; inhibition, % at 5.9 µM; hit rate 64% among 2,300; AID 1846; in the data active = inhibition above about 18%
FLuc counter – blocks native firefly luciferase in HSP90 counter-screen | shares compounds with HSP90 inh | purified native firefly luciferase, luminescence | hit rate 48% among 2,300 | inhibition, % at 5.9 µM;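 active = inhibition above the mean inhibition of all tested sample wells plus 3 SD, cut at about 10% in these data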
Of the large screens only hits and unclear results are named; the others gave an inactive call (follow-up assays come after a bar, where shown).

Cc1ccc(Nc2nc(C)cc(C)c2C(N)=O)c(C)c1	none (no result: NALP1 inh, Hsp70 act)
CC(=O)c1cccc(NC(=S)NC2CCCCCCC2)c1	none (no result: HSF1 activator, HSF1 inhib, Hsp70 act)
CC[C@@]1(O)C(=O)OCc2c1cc1n(c2=O)Cc2cc3c(CN(C)C)c(O)ccc3nc2-1	none (no result: NALP1 inh, Hsp70 act, p-CIP stab down, HSP90 inh)
COc1ccc(COCC(O)CN2CCC(CN3C(=O)c4cccc5cccc(c45)C3=O)CC2)cc1OC (configuration not stated)	none
O=[N+]([O-])c1ccccc1CSc1nc2ccccc2o1	none
CN(C(=O)CC(NC(=O)c1ccccc1Cl)c1ccccc1)c1ccccc1 (configuration not stated)	none (no result: Hsp70 act)
CC(=O)/C(=C\N(C)C)Sc1ccc(C)cc1	HSP90 inh 32.7 (no result: NALP1 inh, Hsp70 act) | HSP90 inh confirm inactive | FLuc counter inactive
COc1ccc(C(=O)Nc2nnc(SCC(=O)Nc3ccc(NC(C)=O)cc3)s2)c(OC)c1	none (no result: Hsp70 act)
COc1ccc(S(=O)(=O)N2CCOC2CNC(=O)C(=O)NCc2ccc3c(c2)OCO3)cc1 (configuration not stated)	none (no result: Hsp70 act)
Cc1ccc2nc3sc(C(=O)N4CCOCC4)c(N)c3cc2c1	none
CCOc1ccc(Nc2ncnc3c2cnn3C)cc1	none (no result: Hsp70 act)
CC1(C)C(=O)NCCN1C(=O)CC1C(=O)NCCN1CC(c1ccccc1)c1ccccc1 (configuration not stated)	HSP90 inh 24 | HSP90 inh confirm inactive | FLuc counter inactive
COc1ccc(C(=O)Nc2nnc(SCC(=O)NCc3ccco3)s2)c(OC)c1	HSP90 inh 43 (no result: Hsp70 act) | HSP90 inh confirm 62 | FLuc counter 60
COc1ccccc1/C=C/c1nc2ccccc2c(=O)o1	none (no result: NALP1 inh, Hsp70 act, p-CIP stab down)
C#CCOCCOCCOCCNc1nc(N2CCN(C(=O)[C@H]([C@@H](C)CC)n3cc([C@@H](N)Cc4ccc(O)cc4)nn3)CC2)nc(N2CCN(C(=O)[C@H](Cc3cc4ccccc4[nH]3)n3cc([C@@H](N)C(C)CC)nn3)CC2)n1 (some centres not stated)	HSP90 inh 18.8 | HSP90 inh confirm inactive | FLuc counter inactive
COc1ccccc1N1C(=NC(=O)COc2ccccc2)SC2CS(=O)(=O)CC21 (configuration not stated)	none (no result: Hsp70 act)
Cc1ccsc1/C=C1\CCc2ccccc2C1=O	HSP90 inh 31 | HSP90 inh confirm 79 | FLuc counter 71
NNC(=O)c1cccc(COc2ccc3c(c2)CCC3)c1	HSF1 inhib inconclusive, HSP90 inh 36 | HSP90 inh confirm 66 | FLuc counter 56
CC(C)C(O)(CC#CCN1CCCC1)c1ccccc1 (configuration not stated)	HSP90 inh 59 | HSP90 inh confirm inactive | FLuc counter inactive
O=c1c2c(nc3cc(-c4ccc(F)cc4)[nH]n13)CCCC2	HSP90 inh 18 | HSP90 inh confirm 44 | FLuc counter 29
O=C(CN1CCN(c2ccccc2)CC1)N1N=CCC1c1ccccc1 (configuration not stated)	HSP90 inh 39 | HSP90 inh confirm inactive | FLuc counter inactive
Cc1cc(/C=N/Nc2nc(N)ncc2[N+](=O)[O-])c(C)n1-c1cccc(C(F)(F)F)c1	HSP90 inh 34 (no result: NALP1 inh, Hsp70 act) | HSP90 inh confirm 29 | FLuc counter 16
COc1ccc(C(CC(=O)Nc2ccc(C)cn2)N2Cc3ccccc3C2=O)cc1 (configuration not stated)	none (no result: Hsp70 act)
NNC(=O)c1cccc(COc2ccccc2Br)c1	HSP90 inh 39 | HSP90 inh confirm 36 | FLuc counter 9.8
CCCCN(C(=O)c1cc(S(=O)(=O)N2CCOCC2)ccc1Cl)c1c(N)n(CC(C)C)c(=O)[nH]c1=O	none (no result: NALP1 inh, Hsp70 act, p-CIP stab down, HSP90 inh)
O=C(O)c1ccc(Nc2cc(Cl)c3nonc3c2[N+](=O)[O-])cc1	none
Oc1ccccc1Nc1nc(NCc2ccco2)c2ccccc2n1	HSP90 inh 28.2 (no result: Hsp70 act) | HSP90 inh confirm inactive | FLuc counter inactive
Cc1oc(-c2ccc3c(c2)OCCO3)cc1C(=O)NC(Cc1ccccc1)C(=O)O (configuration not stated)	HSP90 inh 39 | HSP90 inh confirm 65 | FLuc counter 18
CC1CCN(C2=NC(=O)/C(=C/c3ccccc3F)S2)CC1	HSF1 inhib -68.5, HSP90 inh 22.6 (no result: Hsp70 act) | HSP90 inh confirm 35.1 | FLuc counter 14.5
CC(=O)c1sc(-c2ccc(Cl)cc2)cc1N	HSP90 inh 18 (no result: Hsp70 act) | HSP90 inh confirm inactive | FLuc counter inactive
COc1ccc(C(=O)N(Cc2ccco2)Cc2cc3cc(C)ccc3[nH]c2=O)cc1OC	none (no result: NALP1 inh, p-CIP stab down)
CC(C)C(=O)Nc1nc2cc3c(cc2s1)OCCO3	HSP90 inh 28 (no result: NALP1 inh, Hsp70 act) | HSP90 inh confirm 40 | FLuc counter 34
CCCOc1ccc(/C=N/NC(=S)Nc2ccccc2[N+](=O)[O-])c(O)c1	HSF1 inhib -90, HSP90 inh 75 | HSP90 inh confirm 75 | FLuc counter 21
O=C(CN1CCN(c2ccc(O)cc2)CC1)Nc1cc(S(=O)(=O)N2CCCCC2)ccc1Cl	none
Cc1cccc(NC(=S)NC(=O)/C=C/c2ccco2)n1	HSP90 inh 18 | HSP90 inh confirm inactive | FLuc counter inactive
COCCN(C(=O)COC(=O)CCOc1ccccc1C)c1c(N)n(Cc2ccccc2)c(=O)[nH]c1=O	none (no result: NALP1 inh, Hsp70 act, p-CIP stab down, HSP90 inh)
COC(=O)c1sc(NC(=S)NC(=O)c2cccc(C)c2)nc1C	HSP90 inh 22.3 | HSP90 inh confirm inactive | FLuc counter inactive
Cc1ccc(/C(N)=N/OC(=O)c2ccc(C)cc2Cl)cc1	HSF1 inhib -63, HSP90 inh 28 | HSP90 inh confirm 60 | FLuc counter 56
CCOc1cc(CNCCO)cc(Br)c1OCc1ccc(Cl)cc1	none
COc1ccc(CC(=O)N2CCN(c3ccccc3)CC2)cc1OC	none (no result: Hsp70 act)
O=C(O)c1ccc(/C=N/NC(=O)c2ccc3c(c2)OCCO3)cc1	none (no result: Hsp70 act)
Cc1cccc(NC(=O)CSc2nnc(Cn3nnc(-c4ccccc4)n3)n2-c2ccccc2)c1	HSP90 inh 21 | HSP90 inh confirm inactive | FLuc counter inactive
O=C(/C=C/c1cnc2ccccc2n1)NC12CC3CC(CC(C3)C1)C2	HSF1 inhib -71, HSP90 inh 28 | HSP90 inh confirm 44 | FLuc counter 32
O=C(Cn1nnc(-c2cccs2)n1)NCc1ccccc1	HSP90 inh 56 | HSP90 inh confirm inactive | FLuc counter inactive
Cc1nc(C(F)(F)F)c(C(=O)O)cc1-c1nc(-c2ccccc2)cs1	none (no result: Hsp70 act)
Cc1nnc(SCC(=O)Nc2ncc3c(n2)CCCC3=O)s1	none
c1cncc(CN=C2Nc3ccccc3CS2)c1	none
Cc1ccc(/C=N/NC(=O)c2cccc(S(=O)(=O)N3CCOCC3)c2)o1	none
Cc1nc(Nc2nc3ccccc3o2)nc2c1CCC2	HSP90 inh 17.2 | HSP90 inh confirm 50.1 | FLuc counter 43.3
CCn1c(=S)sc2c(=O)n(CC(=O)Nc3ccc(OC)c(Cl)c3)c(C)nc21	none (no result: Hsp70 act)
Cc1cc(/C=N/Nc2ncnc(N)c2[N+](=O)[O-])c(C)n1-c1ccccc1	HSP90 inh 76 (no result: NALP1 inh, HSF1 activator, HSF1 inhib, Hsp70 act) | HSP90 inh confirm 95 | FLuc counter 92
CC(C)NCCCOc1ccc(Cl)cc1Br	none
O=C(OCC(=O)N1CCN(C(=O)c2ccco2)CC1)c1ccccc1NCCO	none (no result: NALP1 inh, Hsp70 act, p-CIP stab down, HSP90 inh)
O=C(N/N=C/c1ccc(O)cc1)c1ccc(NC(=O)c2ccccc2Br)cc1	HSP90 inh 20 | HSP90 inh confirm inactive | FLuc counter inactive
CCc1ccccc1NC(=O)CSc1nc2n[nH]c(C)c2c(=N)n1-c1ccc(OC)cc1	none (no result: HSF1 activator, HSF1 inhib)
CC(C)c1cc(C(N)=O)c(NC(=O)c2cccc(COc3ccc(Cl)cc3)c2)s1	HSP90 inh 49.0 | HSP90 inh confirm 71.3 | FLuc counter 68.6
